Results filed as inconclusive are left out. Entries that show only a call come without a potency. Activity calls are given as the source filed them. The call rests on the fitted dose curve; in most records, active means well fitted curve in the direction sought with a large enough effect; inconclusive means small, poorly fitted or top-dose-only effect, or another doubt; inactive means no such curve, though single readings can be large; an effect the other way counts as inactive or inconclusive.
Columns and labels:
[1] = biological target: Metallo-beta-lactamase type 2 (Klebsiella pneumoniae) (UniProt C7C422); assay: qHTS to identify inhibitors of the New Delhi Metallo-beta-lactamase (NDM): assay validation screen against the NCATS LOPAC Collection (AID 1794843);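 further: nitrocefin turnover by NDM-1 measured as 485 nm absorbance at plateau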
Method in brief: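 Enzyme 2 nM final, 50 mM HEPES pH 7.0, 1 uM ZnSO4, 0.01% Tween20; cpds in DMSO, preincub w/ enzyme; + nitrocefin (50 uM stock); A485 at plateau; no-enzyme column as blank.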

[2] = biological target: Glutathione peroxidase 1 (Homo sapiens) (UniProt P07203); assay: Primary qHTS Assay for Inhibitors of Recombinant Selenoprotein Glutathione Peroxidase 1 (GPX1) (AID 1845191); further: nearly all actives have a fitted effect of over 65% in size
Method in brief: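 GPX1 10 nM, GR 100 nM, GSH 1 mM, NADPH 0.5 mM, CHP 0.5 mM (final). 30-min cpd preincubation, RT. Ex340/Em450 read t=0, t=15 min.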

[3] = biological target: Phospholipid hydroperoxide glutathione peroxidase GPX4 (Homo sapiens) (UniProt P36969); assay: Primary qHTS Assay for Inhibitors of Recombinant Selenoprotein Glutathione Peroxidase 4 (GPX4) (AID 1845192); further: nearly all actives have a fitted effect of over 65% in size
Method in brief: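 qHTS, GR-coupled: GPX4 200 nM + cpd 30 min RT → GSH 1 mM, NADPH 0.5 mM, GR 100 nM → CHP 0.5 mM start; fluor 340/450 at t0 and t15 min; no-enzyme wells as control.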

[4] = Quantitative High-Throughput drug screen in 47 multiple myeloma cell lines against the NCATS MIPE library collection: FR4_PLB cell viability assay (AID 1918924; further: nearly all actives have a fitted effect of over 35% in size; further: potency means the concentration at half of the fitted maximal effect)
Method in brief: (§1)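 qHTS of the MIPE 4.0 collection: 500 myeloma cells/well, 48 h drug exposure at 37C in 5% CO2, then CellTiter-Glo for 5 min at room temperature before luminescence reading.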

[5] = Quantitative High-Throughput drug screen in 47 multiple myeloma cell lines against the NCATS MIPE library collection: Delta47_JCRB cell viability assay (AID 1918925; further: nearly all actives have a fitted effect of over 45% in size; further: potency means the concentration at half of the fitted maximal effect)
Method in brief: (§2)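 Luminescent ATP measurement with CellTiter-Glo gives viability, scaled between DMSO-only wells (100%) and media-only wells (0%). Cells, 500 per well, faced library compounds for 48 hours at 37C.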

[6] = Quantitative High-Throughput drug screen in 47 multiple myeloma cell lines against the NCATS MIPE library collection: EJM_DSMZ cell viability assay (AID 1918926; further: nearly all actives have a fitted effect of over 30% in size; further: potency means the concentration at half of the fitted maximal effect)
Method in brief: as §2

[7] = Quantitative High-Throughput drug screen in 47 multiple myeloma cell lines against the NCATS MIPE library collection: AMO1_DSMZ cell viability assay (AID 1918927; further: nearly all actives have a fitted effect of over 30% in size; further: potency means the concentration at half of the fitted maximal effect)
Method in brief: as §2

[8] = Quantitative High-Throughput drug screen in 47 multiple myeloma cell lines against the NCATS MIPE library collection: ARP1_JJKsccF8 cell viability assay (AID 1918928; further: nearly all actives have a fitted effect of over 40% in size; further: potency means the concentration at half of the fitted maximal effect)
Method in brief: (§3)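 500 cells/well; MIPE 4.0 library pinned in; 48 h, 37 °C, 5% CO2; CellTiter-Glo ATP luminescence. Controls: DMSO = 100% viability, medium only = 0%.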

[9] = Quantitative High-Throughput drug screen in 47 multiple myeloma cell lines against the NCATS MIPE library collection: ARD_JJKsccE7 cell viability assay (AID 1918929; further: potency means the concentration at half of the fitted maximal effect)
Method in brief: as §2

[10] = Quantitative High-Throughput drug screen in 47 multiple myeloma cell lines against the NCATS MIPE library collection: Karpas417_ECACC cell viability assay (AID 1918961); settings: Karpas417 myeloma viability, CellTiter-Glo ATP luminescence, 48 h; viability (% of DMSO): at 45.8 µM (top of the series); further: potency means the concentration at half of the fitted maximal effect
Method in brief: as §2

[11] = biological target: Luciferin 4-monooxygenase (Photinus pyralis) (UniProt P08659); assay: Primary firefly luciferase (FLuc) qHTS assay for identification of artifact compounds. (AID 1845220); settings: outcome: dose series up to 54.1 µM; further: nearly all actives have a fitted effect of over 60% in size
Method in brief: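 In this counter-screen for luciferase artifacts, test compounds met substrate (10 uM each luciferin and ATP) before 10 nM enzyme started the reaction. Light output was measured 5 min later.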

[12] = Primary fluorescence-based thiol-reactive (MSTI) qHTS assay for identification of artifact compounds. (AID 1845221);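 further: thiol-reactive compounds lower the probe fluorescence signal; nearly all actives have a fitted effect of over 65% in size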
Method in brief: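 A multi-concentration qHTS design tested compounds against 4 uM MSTI, pH 7.4 phosphate-buffered saline. Plates were protected from light for 1 h at room temperature before imaging fluorescence.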

[13] = system: Nanoluciferase (engineered Oplophorus gracilirostris luciferase); assay: Primary Nanoluciferase (NLuc) qHTS assay for identification of artifact compounds. (AID 1845222);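 further: NLuc secreted into diluted conditioned medium of S16 cells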
Method in brief: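 Using secreted nanoluciferase in S16 culture medium (0.22 um filtered, 1:55 dilution), compounds were preincubated 15 min at RT. Signal was generated with Nano-Glo reagent (1:100) over 5 min.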

[14] = Primary redox qHTS assay for identification of artifact compounds. (AID 1845223)
Method in brief: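 Redox-cycling detection via DTT (250 uM final) oxidation coupled to Amplex Red (25 uM)/HRP (250 mU/mL) in HBSS. 15 min preincubation plus 30 min after DTT, room temperature. Ex/Em 525/598 nm; 4-parameter Hill fit against DMSO and 10 uM DA3003.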

[15] = Quantitative High-Throughput drug screen in 47 multiple myeloma cell lines against the NCATS MIPE library collection: Karpas620_DSMZ cell viability assay (AID 1918959); further: nearly all actives have a fitted effect of over 30% in size; further: potency means the concentration at half of the fitted maximal effect
Method in brief: as §1

[16] = Quantitative High-Throughput drug screen in 47 multiple myeloma cell lines against the NCATS MIPE library collection: KMM1_JCRB cell viability assay (AID 1918960); further: nearly all actives have a fitted effect of over 30% in size; further: potency means the concentration at half of the fitted maximal effect
Method in brief: as §3

[17] = Quantitative High-Throughput drug screen in 47 multiple myeloma cell lines against the NCATS MIPE library collection: JIM3_ECACC cell viability assay (AID 1918963; further: nearly all actives have a fitted effect of over 35% in size; further: potency means the concentration at half of the fitted maximal effect)
Method in brief: as §1

[18] = Quantitative High-Throughput drug screen in 47 multiple myeloma cell lines against the NCATS MIPE library collection: KHM11_PLB cell viability assay (AID 1918962); further: nearly all actives have a fitted effect of over 35% in size; further: potency means the concentration at half of the fitted maximal effect
Method in brief: as §1

[19] = HepG2 viability counterscreen (readout 2: ATP content) against the NCATS DSHEA and TCM libraries (AID 1794840);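 further: HepG2 cells exposed to substances for about 24 h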
Method in brief: (§4)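 1,000 HepG2 cells/well, 4 h attach; compounds ~24 h, 37C/5% CO2. Readout 1: GF-AFC 25 uM final, 30 min, fluorescence 380/510 nm. Readout 2: CellTiter-Glo, 30 min RT, luminescence.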

[20] = HepG2 viability counterscreen (readout 1: protease activity) against the NCATS DSHEA and TCM libraries (AID 1794841);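 further: cells exposed to compounds for about 24 h before the protease read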
Method in brief: as §4

Sequence of Glutathione peroxidase 1 (Homo sapiens) (P07203 whole entry, looked up): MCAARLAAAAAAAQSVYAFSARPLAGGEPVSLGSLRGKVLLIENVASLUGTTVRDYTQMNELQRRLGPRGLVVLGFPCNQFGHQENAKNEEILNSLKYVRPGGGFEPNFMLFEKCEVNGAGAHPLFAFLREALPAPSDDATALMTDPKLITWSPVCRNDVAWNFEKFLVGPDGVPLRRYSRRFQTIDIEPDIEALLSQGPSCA
Sequence of Metallo-beta-lactamase type 2 (Klebsiella pneumoniae) (C7C422 whole entry, looked up): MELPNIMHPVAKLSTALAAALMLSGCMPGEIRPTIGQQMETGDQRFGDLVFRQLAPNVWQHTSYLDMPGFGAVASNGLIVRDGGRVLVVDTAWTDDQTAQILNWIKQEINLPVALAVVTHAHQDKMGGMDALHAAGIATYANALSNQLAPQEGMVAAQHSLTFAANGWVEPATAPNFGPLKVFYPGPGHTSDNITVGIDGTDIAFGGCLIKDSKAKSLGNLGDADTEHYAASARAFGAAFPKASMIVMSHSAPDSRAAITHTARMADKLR
Sequence of Phospholipid hydroperoxide glutathione peroxidase GPX4 (Homo sapiens) (P36969 whole entry, looked up): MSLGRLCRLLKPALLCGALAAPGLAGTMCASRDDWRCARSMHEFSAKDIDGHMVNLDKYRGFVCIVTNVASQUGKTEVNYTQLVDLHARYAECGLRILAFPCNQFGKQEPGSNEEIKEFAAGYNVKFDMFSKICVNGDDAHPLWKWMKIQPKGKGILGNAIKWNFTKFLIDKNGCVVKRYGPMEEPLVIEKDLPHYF

SMILES | outcome [1] | Potency [2] | Potency [3] | Potency [4] | Potency [5] | Potency [6] | Potency [7] | Potency [8] | Potency [9] | Potency [10] | outcome [11] | outcome [12] | outcome [13] | outcome [14] | Potency [15] | Potency [16] | Potency [17] | Potency [18] | outcome [19] | outcome [20]
CN1CCC(=C2c3ccccc3CC(=O)c3sccc32)CC1 | inactive | inactive | inactive | inactive | 8330 nM (active) | 20900 nM (active) | 16600 nM (active) | inactive | inactive | inactive |  |  |  |  |  |  |  |  |  | 
Clc1ccc2c(c1)C(N1CCNCC1)=Nc1ccccc1O2 | inactive | inactive | inactive | inactive |  | inactive |  |  |  |  | inactive | inactive | inactive | inactive | inactive | inactive | 26400 nM (active) |  |  | 
CC1COc2c(N3CCN(C)CC3)c(F)cc3c(=O)c(C(=O)O)cn1c23 (stereo not drawn) | inactive | inactive | inactive | inactive | inactive | inactive |  | inactive | inactive |  |  |  |  |  | inactive |  | inactive | inactive |  | 
Nc1nc2c(ncn2COC(CO)CO)c(=O)[nH]1 | inactive | inactive | inactive | 26400 nM (active) | 18700 nM (active) | 14800 nM (active) | 13200 nM (active) |  | 4180 nM (active) | 11800 nM (active) |  |  |  |  |  | 6620 nM (active) | 2640 nM (active) | 20900 nM (active) |  | 
CS(=O)(=O)Nc1ccc([N+](=O)[O-])cc1Oc1ccccc1 | inactive | inactive | inactive | inactive | inactive | inactive | inactive | 11800 nM (active) |  |  |  |  |  |  | inactive | inactive | inactive | inactive |  | 
O=C1c2c(O)ccc(O)c2C(=O)c2c(NCCNCCO)ccc(NCCNCCO)c21 | inactive | inactive | inactive | 1660 nM (active) | 132 nM (active) | 833 nM (active) | 935 nM (active) | 469 nM (active) | 20900 nM (active) | 16600 nM (active) |  |  |  |  | 5260 nM (active) | 4180 nM (active) | 1870 nM (active) | 833 nM (active) |  | 
CC#C[C@]1(O)CC[C@H]2[C@@H]3CCC4=CC(=O)CCC4=C3[C@@H](c3ccc(N(C)C)cc3)C[C@@]21C | inactive | inactive | inactive | 1660 nM (active) | 590 nM (active) | 1320 nM (active) | 743 nM (active) | 1050 nM (active) | 2640 nM (active) | 526 nM (active) |  |  |  |  | 662 nM (active) | 1050 nM (active) | 1180 nM (active) | 1870 nM (active) |  | 
Cc1ccc(-c2cc(C(F)(F)F)nn2-c2ccc(S(N)(=O)=O)cc2)cc1 | inactive | inactive | inactive | inactive | 16600 nM (active) | inactive | inactive | inactive | inactive |  | inactive | inactive | inactive | inactive | inactive | inactive |  | inactive |  | 
CN(C)c1nc(N(C)C)nc(N(C)C)n1 | inactive | inactive | inactive | inactive | inactive | inactive | inactive |  | inactive | inactive |  |  |  |  |  | inactive | inactive | inactive |  | 
Cn1c(=O)c2c(ncn2C)n(C)c1=O |  | inactive | inactive |  |  | inactive | inactive | inactive | inactive |  |  |  |  |  | inactive | inactive | inactive | inactive | inactive | inactive
CN1C2CCC1CC(OC(=O)C(CO)c1ccccc1)C2 (stereo not drawn) | inactive | inactive | inactive | inactive | inactive | inactive | inactive | inactive | inactive |  |  |  |  |  | inactive | inactive | inactive | inactive |  | 
NC(=O)NO | inactive | inactive | inactive | 3320 nM (active) | 2350 nM (active) | 526 nM (active) | 4690 nM (active) | 2960 nM (active) | 235 nM (active) | 1480 nM (active) |  |  |  |  | 3720 nM (active) | 235 nM (active) | 187 nM (active) | 2960 nM (active) |  | 
Cc1cc(C(C)(C)C)c(O)c(C)c1CC1=NCCN1 | inactive | inactive | inactive | inactive | inactive | inactive | inactive | inactive | inactive |  | inactive |  | inactive | inactive | inactive | inactive | inactive | inactive |  | 
CN(CCOc1ccc(NS(C)(=O)=O)cc1)CCc1ccc(NS(C)(=O)=O)cc1 | inactive | inactive | inactive | inactive | inactive | inactive | inactive | inactive | inactive | inactive |  |  |  |  | inactive | inactive | inactive |  |  | 
NCCS(=O)(=O)O | inactive | inactive | inactive | inactive | inactive | inactive | inactive | inactive | inactive |  |  |  |  |  |  | inactive |  |  |  | 
CN(C)CCCN1c2ccccc2CCc2ccc(Cl)cc21 | inactive | inactive | inactive | 1180 nM (active) | 1180 nM (active) | 264 nM (active) | 1050 nM (active) |  | 8330 nM (active) |  |  |  |  |  | 16600 nM (active) | 11800 nM (active) | 4690 nM (active) | 3320 nM (active) |  | 

— PubChem BioAssay (NCATS)
